Screening results deposited in PubChem by several laboratories.
CYP2C9 inh = blocks human cytochrome P450 2C9. CYP2C9 Supersomes, luciferin-H conversion, luminescence. inhibition, % at 5 µM. actives 20% (n = 96,000). AID 777;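 active = blocking of liver enzyme CYP2C9 beyond about 50% at 5 µM, limit read from the data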
CYP2C9 act = activators of human CYP2C9 | P11712 | recombinant CYP2C9, luciferin-H conversion, luminescence; active compounds read high; factor 1 = untreated enzyme, 0 = blocked | activation factor at 5 µM | actives 1.4% (n = 96,000);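 active = activation factor of 2 or more for CYP2C9 at a 5 µM dose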
PostGolgi yeast = growth inhibition of a yeast mutant, post-Golgi transport screen; post-Golgi transport phenotypic cell assay; actives 0.9% (n = 98,000); inhibition, % at 10 µM;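 note: yeast cells grown in 1536-well plates; yeast grown about 18 h at 30C before absorbance read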
CYP2C19 inh = human CYP2C19 inhibition; actives 21% (n = 96,000); inhibition, % at 5 µM; CYP2C19 Supersomes, luciferin-H EGE luminescence, 30 min;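 active = CYP2C19 inhibition above a set limit at 5 µM in the primary screen, cut at about 50% in these data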
Target sequence (P33261 whole entry, looked up): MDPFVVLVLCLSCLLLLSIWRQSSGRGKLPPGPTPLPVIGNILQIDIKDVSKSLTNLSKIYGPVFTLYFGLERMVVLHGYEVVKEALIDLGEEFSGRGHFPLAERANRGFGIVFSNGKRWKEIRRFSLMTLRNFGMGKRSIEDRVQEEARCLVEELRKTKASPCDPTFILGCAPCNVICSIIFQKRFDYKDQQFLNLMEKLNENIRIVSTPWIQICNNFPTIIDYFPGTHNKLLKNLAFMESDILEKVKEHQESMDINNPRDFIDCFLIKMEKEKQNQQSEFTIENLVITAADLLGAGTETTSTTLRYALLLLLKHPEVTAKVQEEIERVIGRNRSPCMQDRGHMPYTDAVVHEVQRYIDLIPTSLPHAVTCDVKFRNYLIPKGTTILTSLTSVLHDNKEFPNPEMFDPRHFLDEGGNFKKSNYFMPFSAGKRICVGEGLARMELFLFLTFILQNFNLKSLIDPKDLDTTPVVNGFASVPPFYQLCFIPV
CYP2C19 act = cytochrome P450 2C19 (human) activation. P33261. recombinant CYP2C19, luciferin-H EGE luminescence; active compounds read high; 0 = fully inhibited enzyme, 1 = untreated enzyme. activation factor at 5 µM. 96,000 tested, under 10 active;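 active = activation factor of at least 2 at 5 µM in the primary screen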
PostGolgi ctrl = inhibits growth of the yeast control strain. inhibition, % at 10 µM. efflux-deficient yeast background strain, growth absorbance A615, 16 h. actives 5% (n = 98,000)
A number is an active result; . = inactive; / = no result shown. Shown are actives, neighbours in structure and some others; about 32% of the full set was active somewhere. Cut-off read from the data, not from the text of the source, unless noted: active = inhibition above about 30%; inactive = the rest.

SMILES | CYP2C9 inh | CYP2C9 act | PostGolgi yeast | CYP2C19 inh | CYP2C19 act | PostGolgi ctrl
CN1C(=O)C2(Oc3ccccc3C3CC(c4ccccc4)=NN32)c2ccccc21 (stereo not given) | . | . | . | . | . | 51
O=S(=O)(c1cccs1)N1CCc2ccccc21 | . | 2.3 | . | 51 | . | .
CCOC(=O)N1CCN(c2ncnc3nc[nH]c23)CC1 | . | . | . | . | . | .
COCCn1c(SCC(=O)Nc2ccc(Cl)c(S(=O)(=O)N(C)C)c2)nc2ccccc21 | 87 | . | . | . | . | .
COC(=O)c1cccc(S(=O)(=O)N(Cc2ccco2)Cc2cc3cc(OC)ccc3[nH]c2=O)c1 | . | . | . | . | . | .
CCOC(=O)c1ccc2cccc(C)n2c1=O | 74.4 | . | . | 87.5 | . | .
CC1(C)CC(=O)C2=C(C1)NC(SCC(N)=O)=C(C#N)C21CCCCC1 | . | . | . | . | . | .
CC1CN(C(=O)c2ccccc2)OC(c2ccc3c(c2)OCO3)O1 (stereo not given) | . | . | . | . | . | .
O=C(N/N=C\c1ccc(Sc2ccccn2)o1)c1cccc(Br)c1 | 82 | . | . | 84 | . | .
CCCCCCC(=O)Nc1nc(C)c(-c2csc(Nc3cc(OC)ccc3OC)n2)s1 | . | . | . | . | . | .
CCCSc1nc(C)nc2c1c(=O)n(C)c(=O)n2C | . | . | . | . | . | .
COc1ccc(-c2c3c(=O)n(C)c(=O)n(C)c3cn2-c2cc(OC)ccc2OC)cc1 | 63 | . | . | . | . | .
CCc1cc(=O)oc2c(CN3CCCC3)c(O)c(Cl)cc12 | . | . | . | . | . | .
COC(=O)c1ccc(OCC2c3cc(OC)c(OC)cc3CCN2C(=O)C2CC2)cc1 (stereo not given) | . | . | . | 71 | . | .
NS(=O)(=O)c1ccc(NC(=O)COC(=O)CCNC(=O)NC23CC4CC(CC(C4)C2)C3)cc1 | 65 | . | . | . | . | .
O=C(c1cccc(C(=O)N2CCN(Cc3ccccc3)CC2)c1)N1CCN(Cc2ccccc2)CC1 | 82 | . | . | 97 | . | .
CN(C)c1nc(OCCNC(=O)Nc2ccccc2)nc(N(C)C)n1 | . | . | . | 73 | . | .
Cc1ccc(CN(c2ccc(C(=O)NCc3ccc4c(c3)OCO4)cc2)S(C)(=O)=O)cc1 | . | . | . | . | . | .
O=C1CC(N2CCN(c3cccc(C(F)(F)F)c3)CC2)C(=O)N1c1ccccc1F (stereo not given) | 84 | . | . | . | . | .
O=C(COc1ccc(S(=O)(=O)NC2CCCC2)cc1)N1CCCCCC1 | . | . | . | . | . | .
O=c1nc2c(-c3ccccc3F)n[nH]n2c2ccccc12 | . | . | . | . | . | .
NC(=O)C1(N2CCCCC2)CCN(CC(=O)Nc2ccc(Oc3ccccc3)cc2)CC1 | . | . | . | . | . | .
CCOC(=O)c1cccnc1SCC(=O)N(CC)c1cccc(C)c1 | . | . | . | 65 | . | .
CCCn1cnc2c(c1=O)c1nc3ccccc3nc1n2CCc1ccccc1 | . | . | . | 90 | . | .
O=C(COc1ccc(Cl)cc1)Nc1nc(-c2cccs2)cs1 | / | / | . | / | / | .
SMILES | CYP2C9 inh | CYP2C9 act | PostGolgi yeast | CYP2C19 inh | CYP2C19 act | PostGolgi ctrl
C=CCN(CC=C)S(=O)(=O)c1ncn[nH]1 | . | . | . | . | . | .
CCc1nc(SCC(=O)N2CC(=O)Nc3ccccc32)c2c(C)c(C)sc2n1 | . | . | . | . | . | .
COc1ccccc1NC(=O)c1ccc(S(=O)(=O)N(C)C)cc1 | . | . | . | . | . | .
CSC(=NCCCN1CCOCC1)NS(=O)(=O)c1cccs1 | . | . | . | . | . | .
COc1ccc(N2CC(C(=O)Nc3ccc4c(c3)OCO4)CC2=O)cc1 (stereo not given) | . | . | . | . | . | .
CCOC(=O)N1CCN(C(=O)c2cc(-n3cnnc3)ccc2Cl)CC1 | . | . | . | . | . | .
CCCOC(=O)C1C2C=C[C@]3(CN(CCc4ccccc4)C(=O)[C@H]13)O2 (stereo not given in full) | . | . | . | . | . | .
COc1ccc(-c2nnnn2C)cc1S(=O)(=O)NCc1ccccc1 | . | . | . | . | . | .
N#CCC(CNc1ncc(C(F)(F)F)cc1Cl)OC(=O)c1cccc(C(F)(F)F)c1 (stereo not given) | . | . | . | 62.6 | . | .
O=C(c1cccc(F)c1)N1CCN(Cc2ccco2)CC1 | . | . | . | 69.2 | . | .
Cc1onc(-c2ccccc2)c1C(=O)OCC(=O)c1ccccc1 | 54.1 | . | . | 69.3 | . | .
Cc1nnc(SC(=O)N2c3ccccc3Sc3ccccc32)s1 | . | . | . | . | . | 75
OCCN(Cc1ccccc1)Cc1ccc(F)c(F)c1 | . | . | . | 84 | . | .
Cc1nc(S(=O)(=O)c2ccc(Cl)cc2Cl)nc2c1CCC2 | . | . | . | . | . | .
CSc1nnnn1-c1cccc(O)c1 | . | 2.4 | . | . | . | .
COc1ccc(NC(=O)Nc2ccc(OC)cc2)cc1 | . | . | . | . | . | .
Cc1ccc2[nH]cc(C(=O)CN3CCOCC3)c2c1 | . | . | . | . | . | .
COc1ccc(C2=CC(c3c(C)nn(-c4ccccc4)c3Cl)n3nnnc3N2)cc1OC (stereo not given) | 93 | . | . | 91 | . | .
O=C(c1cccnc1NCc1ccc(F)cc1)N1CCOCC1 | . | . | . | . | . | .
OC(c1cccs1)(c1cccs1)C1C[N+]2(CF)CCC1CC2 (stereo not given) | . | . | . | . | . | .
CN1CC=C2C(C#N)=C(N)C(C#N)(C#N)C(c3cccc(Cl)c3Cl)C2C1 (stereo not given) | 91 | . | . | 93 | . | .
Cc1nc2ncnn2c(C)c1CCC(=O)Nc1ccc(S(=O)(=O)N2CCCCCC2)cc1 | 69 | . | . | . | . | .
Cc1c(-c2ccccc2)sc(N)c1C(=O)N1CCOCC1 | 86.5 | . | . | 88.4 | . | .
COc1ccccc1NC(=O)CSc1nnnn1Cc1ccccc1 | . | . | . | 92 | . | .
O=C(CCSc1ccc(Cl)c(Cl)c1)NC12CC3CC(CC(C3)C1)C2 | . | . | . | . | . | 39
SMILES | CYP2C9 inh | CYP2C9 act | PostGolgi yeast | CYP2C19 inh | CYP2C19 act | PostGolgi ctrl
Cn1c(NCc2ccccc2O)nc2ccccc21 | . | . | . | 64 | . | .
COC(=O)C(Nc1ccccc1Cl)(c1cc(C)c(O)c(C)c1)C(F)(F)F (stereo not given) | 99 | . | . | 100 | . | .
CCNS(=O)(=O)c1cc(Br)ccc1OC | . | . | . | . | . | .
O=c1[nH]n(-c2ccccc2)c(=O)c2ccccc12 | . | . | . | . | . | .
O=C(CSc1nc(Cc2ccccc2)nc2ccccc12)Nc1nc2c(s1)CCCC2 | 93 | . | . | 85 | . | 40
Cc1sc2c(c1C)CN(Cc1ccncc1)CN2C(=O)c1ccco1 | 91.0 | . | . | 77.2 | . | .
